# The full list was thinned out, with hits kept by preference.
# TTR transcr act: TTR transcription activation, primary screen; SH-SY5Y TTR promoter Gaussia luciferase, luminescence; 100% = recombinant luciferase protein wells; 92,000 tested, 1.3% active; activation, % at 16.7 µM;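 active = activation above the mean of all tested compounds plus 3 SD, cut at about 9.5% in these data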;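 note: cells exposed to compounds for one day before reading; 0% = median of all test compound wells on the plate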
# TTR inh HuH7: counter-screen for TTR activators: TTR transcription inhibitors in HuH7 cells; shares compounds with TTR transcr act; HuH7 TTR promoter-Gaussia luciferase reporter, luminescence; inhibition, % at 16.7 µM; 1,100 tested, 4% active;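 active = average inhibition above the solvent-only control wells' mean plus 3 SD, cut at about 15% in these data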;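 note: 0% = cells with DMSO only and 100% = cells with inhibitor control FD; inhibitors lower well luminescence so higher value means more inhibition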
# TTR act confirm: human TTR transcription activation, confirmation | shares compounds with TTR transcr act | SHSY5Y TTR promoter Gaussia luciferase, luminescence; 100% = purified Lucia enzyme wells, no cells | activation, % at 16.7 µM | 1,100 tested, under 10 active;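 active = mean activation above a set limit taken from the earlier primary screen, cut at about 11% in these data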;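 note: 0% = DMSO-treated cells and 100% = recombinant Lucia luciferase without cells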
# Active calls of the source: *.
SMILES,TTR transcr act,others
O=C(CSc1nc2ccccc2o1)NCC1CCCO1 (stereo not given),0,
COc1ccc(Cn2ccc3ccc(-c4ccc5ccn(C(=O)c6ccc(C)cc6)c5c4)cc32)cc1,-1,
COc1ccc(C2CC(=O)C3=C(C2)Nc2ccccc2N(C(=O)CCC(=O)O)C3c2ccc(F)cc2)cc1 (stereo not given),102*,TTR inh HuH7=-8;TTR act confirm=1
COc1ccc(-c2nnc(SCC(=O)NCc3cccs3)n2C(C)C)cc1,11*,TTR inh HuH7=-10;TTR act confirm=2
Clc1cccc(Cl)c1C1Nc2cccc3cccc(c23)N1,-1,
CC1(c2ccccc2)NC(=O)N(CC(=O)Nc2ccc3c(c2)OCO3)C1=O (stereo not given),-1,
O=S1(=O)N[C@H](Cc2ccccc2)COc2cccc(F)c21,-1,
CN(CC(=O)N1CCCCCC1)S(=O)(=O)c1ccc(Br)s1,-2,
CCOC(=O)[C@@]12CCC3=C1N(CCC3)C(=O)[C@H](CC(=O)NCc1ccc(OC)c(OC)c1)C2,-1,
O=C(NC1CCCCN(Cc2ccc(Cl)cc2)C1=O)c1ccccc1 (stereo not given),-1,
O=C(O)c1ccc(N2CC3CC(C2)c2cccc(=O)n2C3)c(NC(=S)Nc2ccc(Cl)cc2Cl)c1 (stereo not given),11*,TTR inh HuH7=-4;TTR act confirm=0
COC(=O)[C@@]12CCCCC=C1N(CCc1ccc(Cl)cc1)C(=O)[C@H]2CC(=O)NCCCCc1ccccc1,-2,
CCOC(=O)c1cc(N2CCCCC2)nc2ccccc12,0,
CCN1C(=O)c2cccc3c(NC(=O)c4ccc(S(=O)(=O)N(C)C)cc4)ccc1c23,9.9*,TTR inh HuH7=-12;TTR act confirm=2
CCC(C)[C@H](NC(=O)[C@H](CC(C)C)NC(=O)OC(C)(C)C)C(=O)N[C@@H](Cc1ccccc1)C(=O)OC (stereo not given in full),0,
COC(=O)[C@]12C[C@H](CC(=O)NCC34CC5CC(CC(C5)C3)C4)C(=O)N(Cc3cccc4ccccc34)C1=C[C@H](C(C)C)O[C@@H]2C1CC1,-1,
COc1ccccc1NC(=O)CN(C)S(=O)(=O)c1cc(C)ccc1OC,-2,
CSC1=NCCN1C(=O)Cc1ccc(-c2ccccc2)cc1,-1,
CCCCCCC/C=C(\C)[C@@H](O)[C@@H](C)C(=O)N1CCC[C@@H]1C(=O)O,0,
CCc1ccccc1NC(=O)C1CCCN1S(=O)(=O)c1ccc(-c2ccc(=O)[nH]n2)s1 (stereo not given),1,
COc1ccc(-c2noc3c2-c2nc(C(C)C)sc2CC3)cc1,4,
Cc1cc(Br)c(NC(=O)CCNC(=O)OCc2ccccc2)cc1C,0,
Cc1ccnc(NC(=S)N2CCC(Nc3cccc(C(F)(F)F)c3)CC2)c1,5,
C[C@@H](NS(=O)(=O)c1c(F)cccc1F)c1ccccc1,-1,
COc1ccc(-n2cnnc2SCC(=O)NCc2cccs2)cc1,3,
SMILES,TTR transcr act,others
COc1ccc(Cc2nc3ccc(C(=O)N4CCCC4)cc3o2)cc1,-1,
CCOC(=O)c1[nH]c2ccc(OC)cc2c1NC(=O)CCN1CCSCC1,6,
CCc1ccccc1NC(=O)NNC(=O)CCc1ccc(OC)cc1,13*,TTR inh HuH7=-25;TTR act confirm=2
CCOC(=O)CCSc1nc(C)c2cc(C)c(C)cc2n1,15*,TTR inh HuH7=-5;TTR act confirm=-2
Brc1ccc(N2O[C@H]3C=C[C@@H]2C3)nc1,0,
O=C(NNC(=O)c1cc(-c2ccc(Br)cc2)nc2ccccc12)c1csc(N2CCOCC2)n1,-4,
COc1cccc(N2C(=O)CC(N3CCN(C(=O)c4ccco4)CC3)C2=O)c1 (stereo not given),-1,
O=C(c1ccc(Cl)c(Cl)c1)N1CCN(c2ccnc3cc(Cl)ccc23)CC1,-3,
COc1ccc(-c2c3c(nc4sc5c(=O)[nH]c(C)nc5c24)CCC3)cc1,16*,TTR inh HuH7=-6;TTR act confirm=-1
COc1ccc(-c2csc3nc(-c4cccnc4)nc(N4CCC(C(N)=O)CC4)c23)cc1OC,-2,
C#CCN1CC(N(C)CCO)CS1(=O)=O (stereo not given),4,
C#CCNC(=O)C[C@H]1C[C@@]2(C(=O)OC)C(=C[C@H](C(C)C)O[C@@H]2C2CC2)N(Cc2ccc(Cl)cc2Cl)C1=O,2,
Cc1ccc(S(=O)(=O)n2c3ccc(Cl)cc3c3nc(C)sc32)cc1,18*,TTR inh HuH7=-13;TTR act confirm=0
O=C(C1CCN(c2nnnn2-c2ccccc2)CC1)N1CCN(c2ccccc2)CC1,-1,
CCCCN1CCS(=O)(=O)N(Cc2cn(Cc3ccc(C)cc3)nn2)C(C(=O)OC)C1 (stereo not given),-1,
COCCCNC(=O)C[C@H]1C[C@@]2(C(=O)OC)C(=C[C@H](C3CCCC3)O[C@@H]2C)N(Cc2ccc(Cl)cc2Cl)C1=O,-1,
O=S1(=O)c2ccc(N3CC[C@@H](O)C3)cc2OCCCN1C1CC1,0,
COC(=O)c1cccc(NC(=S)Nc2cccc(Cl)c2Cl)c1,1,
CCOC(=O)c1[nH]c2ccc(F)cc2c1NC(=O)Nc1ccccc1OC,15*,TTR inh HuH7=-20;TTR act confirm=0
C=CCN1C(=O)[C@H](CC(=O)NCc2ccccc2)[C@@]2(C(=O)OCC)CCCC=C12,2,
C=CCN(C)C(C#CCCCC)c1ccccc1 (stereo not given),1,
COC(=O)[C@]12C[C@H](CC(=O)NCc3ccc(C)o3)C(=O)N(CCC3=CCCCC3)C1=C[C@H](C1CCCC1)O[C@@H]2C,-1,
COC(=O)[C@]12C[C@H](CC(=O)NCc3ccc(OC)c(OC)c3)C(=O)N(Cc3ccccc3)C1=C[C@H](COCc1ccccc1)O[C@@H]2C,2,
Cc1cccc(C)c1-n1nnnc1C1(C)CN(S(C)(=O)=O)CC(=O)N1Cc1ccc(F)cc1 (stereo not given),-1,
Cc1nn2c(-c3ccccc3)c(-c3ccccc3)nc2[nH]c1=O,-1,
SMILES,TTR transcr act,others
COC[C@H]1CCCN1c1cccc2c1S(=O)(=O)N(C1CC1)CCCO2,0,
O=C(O)CCN1C(=O)NC2(CCCC2)C1=O,17*,
Cc1ccccc1NC(=O)C12CC3CCC1(C)C3(C)CO2 (stereo not given),14*,TTR inh HuH7=-15;TTR act confirm=0
CC(=O)c1ccc(NC(=O)C(C)OC(=O)C2CC(=O)N(c3ccc4c(c3)OCCO4)C2)cc1 (stereo not given),2,
COc1ccc(-c2c(C(=O)c3ccccc3)[nH]c(N)c2C(=O)c2c[nH]c3ccccc23)cc1OC,1,
O=C(c1ccccc1Oc1ccccc1)N1CCC(Oc2cccnc2)CC1,0,
Cc1cccc(C)c1Oc1nc(-c2ccccc2)ncc1S(=O)(=O)c1ccccc1,27*,TTR inh HuH7=-4;TTR act confirm=0
C=CCN1C(=O)[C@H](CC(=O)NCc2ccc(OC)c(OC)c2)[C@@]2(C(=O)OCC)CCCC=C12,0,
Cc1ccccc1CN1CCCCC(NC(=O)C2CCC2)C1=O (stereo not given),0,
CC(C)[C@@H]1C(=O)N[C@H](Cc2cn(S(=O)(=O)c3ccccc3)c3ccccc23)C(=O)N1C,-1,
COc1ccc(C(C)=O)cc1CSc1nnc2c(Cl)cc(Cl)cn12,1,
S=C(Nc1ccccc1Br)OCCN1CCCC12CCC(c1ccccc1)CC2 (stereo not given),-1,
CCCS(=O)(=O)N1CCN=C1SCc1cccnc1,15*,TTR inh HuH7=-7;TTR act confirm=1
COC(=O)[C@]12C[C@H](CC(=O)N3CCSCC3)C(=O)N(Cc3cccc4ccccc34)C1=C[C@H](C(C)(C)C)O[C@@H]2C,1,
COCC(C)NC(=O)Cn1c(SCc2ccccc2)nc2ccccc21 (stereo not given),1,

# Compound activity (PubChem BioAssay)
